# ClpP mod: qHTS Assay for Activators of ClpP; ATP-dependent Clp protease proteolytic subunit (Bacillus subtilis (strain 168)), P80244; purified B. subtilis ClpP, FRET peptide cleavage, 20 min; Potency, µM (series often up to 57.5 µM); 340,000 tested, 1.9% active; active = well fitted falling curve with a large enough effect; inconclusive = small, poorly fitted or top-dose-only effect; inactive = no such curve, though single readings can be large or run the other way; also: the source files actives as falling curves though it sought activators and does not explain the sign; nearly all actives have a fitted effect of over 65% in size
# Target sequence (P80244 whole entry, looked up): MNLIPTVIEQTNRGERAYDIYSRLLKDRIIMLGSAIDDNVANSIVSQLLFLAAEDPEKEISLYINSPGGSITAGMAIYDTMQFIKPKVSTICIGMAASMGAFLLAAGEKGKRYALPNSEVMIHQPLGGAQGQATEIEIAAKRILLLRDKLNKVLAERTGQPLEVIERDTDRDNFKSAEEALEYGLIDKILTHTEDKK
#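 ClpP 10 microg/mL final, pH 8 Tris/KCl buffer with BSA, glycerol, Tween-20; compound pinned in; FRET-FV substrate; RT 20 min; Ex320/Em430; ΔFRET vs ADEP 5.8 microM, DMSO, no enzyme.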
# TCR act: activates T cell receptor signaling | primary human leukocytes, anti-CD3, IL-2 HTRF, 48 h | Potency, µM (titrated, usually from 9.22 µM), most hits filed as activators | 330,000 tested, under 10 active
#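 HTRF read-out of IL-2 secretion: europium cryptate donor excited at 320nm, d2 acceptor emission at 665nm. Cells were primary human leukocytes incubated 48 hr with compounds and a-CD3 beads, supplying TCR signal only.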
# uPA generation: inhibitors of cell surface uPA generation | 330,000 tested, 0.31% active | AID 540303 | cell surface uPA generation assay, qHTS | Potency, µM (doses to about 38.3 µM), hits mostly inhibitors; active = well fitted inhibition curve with a large enough effect; inconclusive = small, poorly fitted or top-dose-only effect; inactive = no such curve, though single readings can be large or run the other way; tested in mouse RAW 264.7 cells; also: nearly all actives have a fitted effect of over 55% in size
# Sfp PPTase inh: inhibitors of Bacillus subtilis Sfp phosphopantetheinyl transferase. Q9F4F7. Biochemical Sfp PPTase activity, qHTS. Potency, µM, actives largely listed as inhibitors. 310,000 tested, 3.5% active. AID 1490;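 also: the enzyme is Sfp with the accession as filed and its product quenches rhodamine fluorescence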
#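 Buffer: 50 mM Hepes-Na pH 7.6, 10 mM MgCl2, 0.01% Nonidet P-40, 0.01% BSA. Enzyme 15 nM, pre-exposed to compound 15 min; substrates then added and fluorescence change tracked over 30 min.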
# Hits are given with their value; – = inactive; ? = inconclusive; · = no result shown. Only some compounds are listed: those with a hit (about 4.2% of all), similar ones and a draw of the others. Unless noted, calls follow the shape of the dose curve; as a rule, active = well fitted curve in the direction sought with a large enough effect; inconclusive = small, poorly fitted or top-dose-only effect, or another doubt; inactive = no such curve, though single readings can be large; an effect the other way counts as inactive or inconclusive.
SMILES,ClpP mod,TCR act,uPA generation,Sfp PPTase inh
CCOC(=O)c1c(NC(=O)C2COc3ccccc3O2)sc2c1CCN(Cc1ccccc1)C2 (configuration not stated),25µM,–,–,–
Cc1ccc(NC2c3ncccc3C(=O)N2c2ccccc2C)cc1C (configuration not stated),–,–,–,45µM
Cc1ccc(C)c(NS(=O)(=O)c2cc3c(cc2C)n(C)c(=O)c(=O)n3C)c1,–,·,·,·
FC(F)(F)Oc1ccc(NC(=S)NCCCN2CCOCC2)cc1,–,–,–,56µM
O=C(O)CC1S/C(=N/N=C/c2ccc(-c3ccc(Cl)cc3[N+](=O)[O-])o2)NC1=O (configuration not stated),–,–,–,40µM
COc1cccc(CNC(=O)C2CCCN(c3nc4ccccc4n4cccc34)C2)c1 (configuration not stated),–,·,·,·
O=C(Cn1nc(-c2ccccc2)ccc1=O)NCc1ccc(F)cc1Cl,–,·,·,·
COc1cc2c(NC3CCN(C)CC3)nc(N3CCCN(C)CC3)nc2cc1OCCCCN,–,·,·,·
CCn1c(SCc2nc3sc(C(=O)O)c(C)c3c(=O)[nH]2)nnc1-c1ccc(Cl)cc1,–,·,–,–
Cc1[nH]n(-c2ccc(Br)cc2)c(=O)c1/C=N/NC(=O)c1ccccc1,–,·,6.3µM,–
O=[N+]([O-])c1cccc(N/N=C/c2ccc(N3CCOCC3)cc2)c1,·,–,–,–
Cc1ccc(C2CC(c3cccs3)=NN2C(=O)CSc2nc3ccccc3o2)cc1 (configuration not stated),14.1µM,–,–,–
Cc1ccccc1OCC(=O)OCC(=O)NC1CC1,–,–,–,·
Cc1ccc(C)c(S(=O)(=O)Nc2ccc(O)c3ccccc23)c1,–,–,?,71µM
Cn1nccc1C(=O)Nc1sc2c(c1C(N)=O)CCCC2,·,–,–,–
Cc1c2cc(O)c(=O)cc-2oc2cc(O)c(O)cc12,?,–,·,40µM
COC(=O)CCN(Cc1ccco1)S(=O)(=O)c1ccc(F)cc1Br,·,·,·,–
Nc1ccn(CC(=O)NCCNc2ccc([N+](=O)[O-])cn2)c(=O)n1,–,–,–,·
CCOC(=O)c1ccc(S(=O)(=O)NCC(c2ccc(N(C)C)cc2)c2c[nH]c3ccccc23)cc1 (configuration not stated),25µM,–,–,–
CN(C)Cc1nc2c([nH]1)c(=O)n(C)c(=O)n2C,–,–,–,56µM
COc1ccc(C(=O)NNC(=O)C(Cc2ccc(O)cc2)NC(=O)c2ccccc2NC(=O)c2ccc(OC)cc2)cc1 (configuration not stated),–,–,–,22.4µM
COC(=O)C1=C(C(=O)OC)N2C=CC=CC2(C)C(C(=O)OC)=C1C(=O)OC (configuration not stated),2.8µM,–,–,–
CC(C)(Sc1cc(C(C)(C)C)c(O)c(C(C)(C)C)c1)Sc1cc(C(C)(C)C)c(O)c(C(C)(C)C)c1,–,–,–,–
CCc1cccc(CC)c1N(COC)C(=O)Cn1c(C(C)O)nc2ccccc21 (configuration not stated),–,–,–,89.1µM
CCOC(=O)C1C(C(=O)OC)=C(CC(C)C)c2ccccc2N1S(=O)(=O)C(F)(F)F (configuration not stated),·,·,·,–
SMILES,ClpP mod,TCR act,uPA generation,Sfp PPTase inh
CC(=O)Nc1ccc(S(=O)(=O)Oc2ccc(C(=S)N3CCCCC3)cc2)cc1,4µM,–,–,–
Cc1ccc(CNC(=O)CCCCCn2c(=O)c3sccc3n(CC(=O)C(C)(C)C)c2=O)cc1,–,·,·,·
CCn1c(=S)sc2c(=O)n(CC(=O)Nc3ccccc3C(F)(F)F)c(C)nc21,–,–,–,–
COc1ccc(C(=O)NC(=S)SCC(=O)O)cc1,–,–,–,50µM
COc1ccc2c(c1)Cc1sc(NC(=O)c3ccc(Cl)cc3)nc1-2,–,·,·,·
C=CCn1c(O)c(N=Nc2ccccc2C)c2ccccc21,·,–,–,25.1µM
Cc1nc2ccccc2c(=O)[nH]1,–,–,–,–
O=C(Cc1ccc(Br)cc1)NCCc1ccc(F)cc1,–,–,–,–
CC(C)Sc1nc2c(c(=O)n(C)c(=O)n2C)n1C,–,–,–,–
Cc1ccc(Cl)cc1NC(=O)c1ccc(-c2nc(CSc3ccccc3)c(C)o2)cc1,12.6µM,·,·,·
O=C(NC(=S)N1CCCc2ccccc21)c1ccc([N+](=O)[O-])cc1,–,–,–,16µM
COCCCNC(=O)c1nn(-c2ccc(C)cc2)nc1CO,14.1µM,·,·,·
Cc1ccc(CO/N=C/c2c(O)cc(C)oc2=O)cc1,·,–,–,–
Cc1ccc(N(CC(=O)N/N=C/c2ccco2)S(=O)(=O)c2ccccc2)cc1,–,–,–,32µM

# Source: PubChem
